Test [1] relates to TRPC4 beta (transient receptor potential cation channel C4), mouse. The test can be described thus: TRPC4 cation channel opening, retest – cell-based, Fluo4 calcium, HEK293 TRPC4beta/mu-opioid, duplicates, 10 µM, confirmation (AID 2426;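 active = fluorescence ratio normalized to control raised more than 50% in primary screen plus both repeat runs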). The settings on record: Fluo4 calcium fluorescence, at 10 µM; hits give high values.
The test system of test [2] is transient receptor potential cation channel C4 beta (TRPC4), mouse. The test can be described thus: TRPC4 cation channel opening, second retest – cell-based, second round, Fluo4, HEK293 TRPC4beta/mu-opioid, 1 µM, confirmation (AID 2461;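 active = primary screen active and over 50% activation in each of two duplicate runs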). The settings on record: Fluo4 calcium fluorescence, at 1 µM; hits give high values.
In test [3] the test system is TRPC4 (transient receptor potential cation channel C4 beta), mouse. The test can be described thus: potentiation of DAMGO EC20 TRPC4 response – cell-based, second round, Fluo-4, HEK293 TRPC4beta/mu-opioid, 1 µM, confirmation (AID 2554;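 active = primary screen hit whose fluorescence ratio, in both repeats, exceeds the weak agonist control mean by 3 SD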). Particulars: DAMGO EC20, Fluo-4 calcium flux, at 1 µM; hits give high values.
The test system of test [4] is TRPC4 beta (transient receptor potential cation channel C4), mouse. The test can be described thus: potentiation of DAMGO EC20 TRPC4 response – cell-based, Fluo-4, HEK293 TRPC4beta/mu-opioid, confirmation (AID 2555). The settings on record: DAMGO EC20, Fluo-4 calcium flux, at 10 µM; hits give high values. For orientation: Calcium assays in cells follow changes in intracellular calcium, usually with a dye or a luminescent sensor.

The target of test [5] is Short transient receptor potential channel 4 (Mus musculus) (UniProt Q9QUQ5). The test can be described thus: blockers of DAMGO-evoked TRPC4 calcium flux – cell-based, Fluo4, HEK293 TRPC4beta/mu-opioid, confirmation (AID 2636;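 active = calcium signal cut by more than 3 SD below the full-agonist control yet still positive, in both repeats and the earlier primary screen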). The settings on record: at 10 µM; hits give high values.
Sequence of Short transient receptor potential channel 4 (Mus musculus) (Q9QUQ5 whole entry, looked up): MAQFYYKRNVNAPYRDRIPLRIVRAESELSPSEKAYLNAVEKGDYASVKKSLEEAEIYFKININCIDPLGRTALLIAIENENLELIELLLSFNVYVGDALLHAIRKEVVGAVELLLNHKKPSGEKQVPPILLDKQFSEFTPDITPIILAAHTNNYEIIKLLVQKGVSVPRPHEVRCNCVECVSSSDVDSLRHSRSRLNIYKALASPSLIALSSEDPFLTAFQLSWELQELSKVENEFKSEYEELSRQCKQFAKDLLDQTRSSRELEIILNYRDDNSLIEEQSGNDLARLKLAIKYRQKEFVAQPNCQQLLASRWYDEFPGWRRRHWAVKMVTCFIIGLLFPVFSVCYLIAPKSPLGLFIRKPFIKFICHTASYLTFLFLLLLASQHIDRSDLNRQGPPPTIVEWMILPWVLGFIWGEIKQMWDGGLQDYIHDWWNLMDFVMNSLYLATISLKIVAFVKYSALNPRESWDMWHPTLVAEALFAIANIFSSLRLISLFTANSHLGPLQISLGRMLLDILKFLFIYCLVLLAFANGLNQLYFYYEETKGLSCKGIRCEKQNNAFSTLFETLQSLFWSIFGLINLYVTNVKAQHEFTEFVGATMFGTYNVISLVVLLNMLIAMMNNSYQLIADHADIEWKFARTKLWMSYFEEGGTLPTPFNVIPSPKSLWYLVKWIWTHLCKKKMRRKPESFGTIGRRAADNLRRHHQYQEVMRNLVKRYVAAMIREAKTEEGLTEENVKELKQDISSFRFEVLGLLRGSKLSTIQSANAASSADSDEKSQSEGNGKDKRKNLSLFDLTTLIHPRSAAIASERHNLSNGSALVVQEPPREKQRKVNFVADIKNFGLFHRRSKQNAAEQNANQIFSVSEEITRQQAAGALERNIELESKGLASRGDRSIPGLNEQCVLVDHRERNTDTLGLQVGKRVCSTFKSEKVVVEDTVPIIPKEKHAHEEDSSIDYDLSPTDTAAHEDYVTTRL
Test [6] shares this target. The test can be described thus: blockers of DAMGO-evoked TRPC4 calcium flux – cell-based, second round, Fluo4, HEK293 TRPC4beta/mu-opioid, 1 µM, confirmation (AID 2637;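 active = calcium signal ratio cut to more than 3 SD under the fully stimulated control mean yet still positive, in both repeats and the primary screen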). The settings on record: at 1 µM; hits give high values.
Test [7] shares this target. Put plainly: calcium entry via TRPC4 opening agents – cell-based, HEK293 TRPC4/mu-opioid, Fluo-4 calcium, dose response (AID 434937;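 active = primary screen activator hit with a dose response curve and TRPC4 channel activation at any tested dose; inactive = no activation, no dose response, or not a primary hit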). Particulars: HEK293 TRPC4 cells, Fluo-4 calcium fluorescence ratio; series mostly up to 20 µM.
The target is the same in test [8]. The test can be described thus: potentiation of DAMGO-evoked TRPC4 calcium signal – cell-based, HEK293 TRPC4/mu-opioid, Fluo-4 calcium, EC20 DAMGO, dose response (AID 434941;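 active = earlier screen potentiator hit that boosts the TRPC4 ion channel at some dose, with a dose response; inactive = no potentiation, no dose response, or not a prior hit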;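 also: calcium entry triggered by an EC20 dose of DAMGO at the co-expressed mu-opioid receptor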). The settings on record: HEK293 TRPC4/mu-opioid cells, Fluo-4 calcium fluorescence; series mostly up to 20 µM.
For test [9] the target is unchanged. The test can be described thus: block of DAMGO-driven TRPC4 calcium entry – cell-based, HEK293 TRPC4/mu-opioid, Fluo-4 calcium, dose response (AID 434942;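 active = primary screen inhibitor hit that blocks the TRPC4 channel at some tested dose, yielding a dose curve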). Particulars: HEK293 TRPC4/mu-opioid cells, DAMGO-evoked Fluo-4 calcium ratio; series mostly up to 20 µM.
The target of test [10] is Short transient receptor potential channel 6 (Mus musculus) (UniProt Q61143). Put plainly: TRPC6 blockade by TRPC4 inhibitor hits – cell-based, HEK293, membrane potential dye, duplicate, selectivity assay for TRPC4 inhibitor project, confirmation (AID 434948;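 active = active in primary screen and both duplicates, each dropping signal beyond three positive-control SD with fluorescence still positive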). The settings on record: HEK293 TRPC6, membrane potential dye fluorescence, at 10 µM, stimulated with maximal-effect acetylcholine; hits give high values.
Sequence of Short transient receptor potential channel 6 (Mus musculus) (Q61143 whole entry, looked up): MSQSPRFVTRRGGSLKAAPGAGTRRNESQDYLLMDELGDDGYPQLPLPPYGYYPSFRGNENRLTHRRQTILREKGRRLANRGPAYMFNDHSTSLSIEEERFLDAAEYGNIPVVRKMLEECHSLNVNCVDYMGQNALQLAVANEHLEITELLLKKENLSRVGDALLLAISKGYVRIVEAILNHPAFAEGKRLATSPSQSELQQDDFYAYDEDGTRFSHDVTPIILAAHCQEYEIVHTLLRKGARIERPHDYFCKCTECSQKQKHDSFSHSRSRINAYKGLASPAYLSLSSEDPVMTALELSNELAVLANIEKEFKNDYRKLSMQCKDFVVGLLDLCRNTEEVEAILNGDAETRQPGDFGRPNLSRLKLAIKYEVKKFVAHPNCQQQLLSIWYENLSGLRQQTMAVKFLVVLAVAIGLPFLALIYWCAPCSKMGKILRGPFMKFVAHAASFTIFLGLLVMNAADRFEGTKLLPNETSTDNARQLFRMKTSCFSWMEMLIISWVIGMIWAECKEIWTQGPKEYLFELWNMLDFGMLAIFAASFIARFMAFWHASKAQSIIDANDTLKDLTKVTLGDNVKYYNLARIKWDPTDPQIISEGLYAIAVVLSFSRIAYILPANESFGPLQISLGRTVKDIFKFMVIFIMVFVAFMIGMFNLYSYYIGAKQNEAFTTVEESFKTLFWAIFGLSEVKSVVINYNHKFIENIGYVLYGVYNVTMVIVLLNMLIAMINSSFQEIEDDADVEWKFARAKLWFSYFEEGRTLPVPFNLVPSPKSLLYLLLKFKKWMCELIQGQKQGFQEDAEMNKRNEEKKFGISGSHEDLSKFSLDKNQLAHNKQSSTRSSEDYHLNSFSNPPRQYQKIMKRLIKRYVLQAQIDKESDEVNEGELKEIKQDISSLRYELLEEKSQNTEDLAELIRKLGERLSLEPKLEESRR

Test [11] shares this target. Put plainly: TRPC6 opening by TRPC4 activator hits – cell-based, HEK293, membrane potential dye, duplicate, selectivity assay for TRPC4 activator project, confirmation (AID 434950;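 active = membrane potential signal rise above negative control mean plus 3 SD in both duplicates, also active in the earlier TRPC4 screen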). Particulars: HEK293 TRPC6, membrane potential fluorescence, at 10 µM; activation: hits give high values; outcome: activation.
The target is the same in test [12]. Put plainly: positive modulators of mouse TRPC6 channel – HEK293 cells, membrane potential dye, duplicate, selectivity assay for TRPC4 potentiator project, confirmation (AID 434952;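 active = compound raising the membrane signal above positive-control mean plus 3 SD in both repeats, and a primary screen hit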). Particulars: HEK293 TRPC6, membrane potential dye fluorescence, at 10 µM, maximal acetylcholine added after compound; hits give high values.
Test [13] addresses Short transient receptor potential channel 4 (Mus musculus) (UniProt Q9QUQ5). The test can be described thus: calcium flux activators in TRPC4/5HT1a cells, counter-screen for TRPC4 activator project, cell-based, second counter screen, HEK293 TRPC4/5HT1a, Fluo-4 (AID 434977;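 active = calcium signal rise above buffer-control mean plus 5 SD in both duplicates, and also a hit in the primary screen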). The settings on record: Fluo-4 calcium flux, at 10 µM; hits give high values.
The nature of test [14]: serotonin-gated TRPC4 signal block – cell-based, second counter screen, HEK293 TRPC4/5HT1a, Fluo-4, counter-screen for TRPC4 inhibitor project, confirmation (AID 434978;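 active = primary screen active whose calcium signal fell more than 3 SD beyond the full-serotonin control mean in both duplicate plates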;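 also: serotonin given first at submaximal then at maximal dose after compound preincubation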). Particulars: Fluo-4 calcium flux, at 10 µM, serotonin added to trigger calcium flux; hits give high values. For orientation: A counterscreen serves to expose hits that act by an unwanted route or on another target.

Test [15] concerns TRPC4 (mouse), co-expressed with 5HT1a in HEK293. The test can be described thus: enhancement of serotonin-evoked TRPC4 response – cell-based, second counter screen, HEK293 TRPC4/5HT1a, Fluo-4, counter-screen for TRPC4 potentiator project, confirmation (AID 434979;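 active = signal rise over 3 SD above mean of control wells given weak agonist, in both repeats and first screen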). The settings on record: Fluo-4 calcium flux, at 10 µM, serotonin added at its EC20 dose; hits give high values.
Test [16] can be described thus: nonspecific calcium rise without TRPC4 – cell-based, HEK293 mu-opioid receptor line, counter-screen for TRPC4 activator project, confirmation (AID 449723;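 active = hit in primary screen, with calcium signal over 5 SD above buffer well mean in both duplicates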;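 also: counter screen cells carry the mu-opioid receptor alone and lack TRPC4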). The settings on record: HEK293 mu-opioid cells, Fluo-4 calcium fluorescence, at 10 µM; hits give high values.
Test [17] can be described thus: nonspecific potentiation of DAMGO calcium response – cell-based, HEK293 mu-opioid receptor line, counter-screen for TRPC4 allosteric potentiator project, confirmation (AID 449724;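 active = calcium signal rise more than 3 SD above the low-dose agonist control mean, in both duplicate plates and the primary screen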;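 also: HEK293 cells carrying mu-opioid receptor only with no TRPC4 channel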). Particulars: HEK293 mu-opioid receptor cells, Fluo-4 calcium flux, at 10 µM, compound added before EC20 DAMGO stimulus; hits give high values.

Data on 13 compounds can be found in PubChem BioAssay.

For some assays here: Results with a measured potency or affinity are listed apart. Active and inactive are the calls of the source.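 The calls were made as follows, unless noted: active = primary screen hit whose calcium fluorescence ratio, in both repeats, exceeds the weak agonist control mean by 3 SD; inactive = the rest.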

`O=S(=O)(c1ccc(Oc2ccc(Br)cc2)cc1)N1CCOCC1`: the outcome in test [1], in [2], in [3], in test [4], in test [5] and in test [6] was inactive. Besides, the outcome in test [7], in test [8], in test [9], in [10], in [11] and in [12] was inactive. For the same compound, the result in [13], in test [14], in test [15], in test [16] and in [17] was inactive.

With `N=c1c(C(=O)NCC2CCCO2)cc2c(=O)n3ccccc3nc2n1Cc1ccc(Cl)cc1` (stereo unspecified), the outcome in test [1], in test [2], in test [3], in [5], in [6] and in test [7] was inactive. Moreover, the result in test [8], in [9], in test [10], in test [11], in test [12] and in test [13] was inactive. Further, the result in test [14], in [16] and in [17] was inactive. Moreover, the potentiation in test [4] was 57% (active); in [15], 61% (active).

Take `COC(=O)C1=C(C)NC2=C(C(=O)c3ccccc32)C1c1ccc(-c2ccc(C(=O)O)cc2)o1` (stereo unspecified): the result in test [1], in test [2], in test [3], in [4], in [5] and in test [6] was inactive. Further, the result in test [7], in test [8], in test [9], in test [10], in [11] and in test [12] was inactive. The result in [13], in test [14], in test [15] and in test [16] was inactive. Also, the activation in test [17] was 1780% (active).

As to `CCOC(=O)C1CCN(c2nc3ccccc3nc2C(C#N)C(=O)OCCOC)CC1` (stereo unspecified), the result in [1], in [2], in test [3], in [4], in [5] and in [6] was inactive. Further, the outcome in test [7], in test [8], in test [9], in test [10], in [11] and in [12] was inactive. In addition, the result in [13], in test [14], in test [15], in [16] and in test [17] was inactive.

As for `CCc1c(C)nc2c(-c3ccccc3)c(C)nn2c1Nc1ccc(NC(C)=O)cc1`, the outcome in test [1], in test [2], in test [3], in test [5], in test [6] and in test [7] was inactive. The outcome in [8], in test [9], in test [10], in test [11], in test [12] and in test [13] was inactive. The result in test [14], in test [16] and in test [17] was inactive. The potentiation in test [4] was 14% (active); in [15] it was 74% (active).

For `CCOC(=O)C1=C(N)OC2=C(C(=O)CC(C)(C)C2)C1c1ccc(CC)s1` (stereo unspecified), the result in [1], in test [2], in test [3], in test [4], in test [5] and in test [6] was inactive. For the same compound, the result in test [7], in test [8], in test [9], in test [10], in [11] and in test [12] was inactive. Besides, the result in test [13], in test [14], in [16] and in test [17] was inactive. For the same compound, the potentiation in [15] is 27.5% (active).

On to `Cn1c(=O)c2c(nc(CN3CCc4ccccc4C3)n2Cc2cccc(Cl)c2)n(C)c1=O`, for which the result in test [1], in [2], in test [5], in test [6], in [7] and in test [8] was inactive. The outcome in test [9], in test [10], in [11], in [12], in test [13] and in test [14] was inactive. Also, the result in test [16] and in test [17] was inactive. The potentiation is 6% (active) in [3], 45% (active) in test [4] and 78.3% (active) in [15].

Consider `Cc1nn(-c2ccccc2)c2nc(-c3ccccc3)cc(C(=O)N3CCOCC3)c12`, for which the result in test [1], in test [2], in test [3], in [5], in test [6] and in test [7] was inactive. For the same compound, the result in [8], in [9], in [10], in test [11], in test [12] and in test [13] was inactive. Moreover, the result in test [14], in test [16] and in [17] was inactive. Further, the potentiation in test [4] was 15% (active); in test [15] it was 34.4% (active).

Regarding `CCOC(=O)C1C(=O)C=C(c2ccc(C)cc2)CC1c1cccc([N+](=O)[O-])c1` (stereo unspecified), the result in [1], in test [2], in [3], in test [5], in test [6] and in test [7] was inactive. Moreover, the outcome in test [8], in [9], in test [10], in [11], in test [12] and in test [13] was inactive. For the same compound, the result in test [14], in test [16] and in test [17] was inactive. Also, the potentiation was 46% (active) in [4] and 38.9% (active) in [15].

In the case of `O=Cc1c(N2CCCCC2)nc2ccccn2c1=O`, the result in test [1], in [2], in test [3], in [4], in [5] and in test [6] was inactive. Also, the result in [7], in [8], in [9], in [10], in test [11] and in [12] was inactive. The outcome in [13], in test [14], in [15], in [16] and in test [17] was inactive.

Take `CC(=O)c1ccc(N2CCN(C(=O)C3CCN(S(=O)(=O)c4ccc5c(c4)CC(C)N5C(=O)C4CC4)CC3)CC2)cc1` (stereo unspecified): the outcome in test [1], in [2], in [3], in test [5], in test [6] and in [7] was inactive. The outcome in [8], in test [9], in test [10], in [11], in test [12] and in [13] was inactive. In addition, the outcome in test [14], in test [16] and in test [17] was inactive. Also, the potentiation was 9% (active) in test [4] and 14.8% (active) in test [15].

For `CCCn1c(SCC(=O)N2c3ccccc3Sc3ccccc32)nc2c1c(=O)n(C)c(=O)n2C`, the result in [1], in [2], in test [3], in test [5], in test [6] and in test [7] was inactive. The outcome in test [8], in test [9], in [10], in test [11], in test [12] and in test [13] was inactive. Moreover, the outcome in test [14], in test [16] and in [17] was inactive. Also, the potentiation was 18% (active) in test [4] and 45.1% (active) in [15].

On to `Cc1ccc(S(=O)(=O)c2c(C(=O)c3ccccc3)cnc3cc4c(cc23)OCCO4)cc1`, for which the outcome in test [1], in test [2], in [3], in [4], in test [5] and in [6] was inactive. Besides, the outcome in test [7], in test [8], in [9], in [10], in [11] and in test [12] was inactive. The outcome in [13], in test [14], in [16] and in [17] was inactive. Moreover, in [15], the potentiation was 14.5% (active).
